Experiment [1] deals with Lysosomal acid glucosylceramidase (Homo sapiens) (UniProt P04062). Briefly: Glucocerebrosidase-p2 (AID 348; in the data active = potency below about 10 µM; note: potency is the fitted concentration of half-maximal effect). The settings on record: purified GBA, blue fluorogenic substrate, 40 min. In a few lines: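 Compounds titrated from 0.6 nM upwards against 0.2 nM enzyme in pH 5.9 citric acid/KH2PO4, taurocholate, tween-20; blue fluorogenic substrate 80 uM, 40 min room temperature, stopped and read Ex 365/Em 440 for AC50.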
Lysosomal acid glucosylceramidase (Homo sapiens), sequence (P04062 whole entry, looked up): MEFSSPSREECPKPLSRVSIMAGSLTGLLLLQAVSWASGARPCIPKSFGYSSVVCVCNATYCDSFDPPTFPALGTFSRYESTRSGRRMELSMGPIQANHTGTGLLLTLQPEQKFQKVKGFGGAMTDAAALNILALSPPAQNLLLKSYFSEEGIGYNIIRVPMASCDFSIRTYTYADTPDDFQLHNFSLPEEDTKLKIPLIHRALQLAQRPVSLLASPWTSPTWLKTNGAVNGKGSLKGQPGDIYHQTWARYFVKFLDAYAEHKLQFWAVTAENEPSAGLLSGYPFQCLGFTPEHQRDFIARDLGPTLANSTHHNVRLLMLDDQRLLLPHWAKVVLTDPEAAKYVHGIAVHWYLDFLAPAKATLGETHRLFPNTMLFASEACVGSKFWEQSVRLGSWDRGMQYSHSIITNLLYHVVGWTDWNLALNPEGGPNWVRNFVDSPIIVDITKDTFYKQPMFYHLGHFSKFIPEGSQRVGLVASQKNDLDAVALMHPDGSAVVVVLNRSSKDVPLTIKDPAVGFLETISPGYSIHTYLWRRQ

Experiment [2] can be described thus: AP1 Signaling Pathway (AID 357).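 Note: ME-180 reporter cells stimulated with EGF at its EC50 level; % is set by controls: 0 for no effect and ±100 for the full control effect.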 Conditions: ME-180 AP-1-bla reporter, EGF-induced, beta-lactamase ratio, 5 h; at 7.69 µM (top of the series) unless noted. In a few lines:
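A ratiometric CCF4 readout (405 nm excitation; 460 and 530 nm emission) quantified AP-1-driven beta-lactamase in ME-180 cells after 5 h with compound and EC50 EGF; AC50 values were derived for activators and inhibitors.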

The target of experiment [3] is Cytochrome P450 1A2 (Homo sapiens) (UniProt P05177). Put plainly: p450-cyp1a2 (AID 410; calls by dose curve; note: potency is the fitted concentration of half-maximal effect;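 for activity change, negative = inhibition: -100% = full effect of reference inhibitor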). The settings on record: recombinant CYP1A2, luciferin-ME demethylation, luminescence; series mostly up to 57 µM. In a few lines: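 Luminescent readout of luciferin formed from Luciferin-ME by human CYP1A2; data normalized against complete inhibition by 57 uM furafylline. Enzyme 20nM, substrate 100uM at Km, 100mM KPO4 buffer, 60 min reaction at room temperature.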
Cytochrome P450 1A2 (Homo sapiens), sequence (P05177 whole entry, looked up): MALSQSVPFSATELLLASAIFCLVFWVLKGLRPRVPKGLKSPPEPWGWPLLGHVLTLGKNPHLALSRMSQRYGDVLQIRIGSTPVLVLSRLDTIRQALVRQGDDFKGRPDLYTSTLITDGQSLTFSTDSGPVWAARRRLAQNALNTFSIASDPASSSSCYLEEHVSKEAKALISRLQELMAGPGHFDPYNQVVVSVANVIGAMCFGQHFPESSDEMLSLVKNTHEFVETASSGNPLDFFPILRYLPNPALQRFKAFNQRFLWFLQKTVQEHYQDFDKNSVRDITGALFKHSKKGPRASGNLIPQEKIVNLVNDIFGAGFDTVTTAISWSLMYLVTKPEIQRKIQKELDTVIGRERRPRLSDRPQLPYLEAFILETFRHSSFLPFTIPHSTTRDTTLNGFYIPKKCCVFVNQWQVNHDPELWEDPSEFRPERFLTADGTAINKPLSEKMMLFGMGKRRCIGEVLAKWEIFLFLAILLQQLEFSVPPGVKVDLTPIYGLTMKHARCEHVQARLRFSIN

A short description of experiment [4]: Stat Signaling Pathway (AID 446).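 Note: ME-180 cervical cancer cells given 40 pM IL-6 alongside compound; SIE-controlled beta-lactamase reporter measured as 460/530 nm FRET emission ratio; % is set by controls: 0 for no effect and ±100 for the full control effect.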 Conditions: ME-180 SIE beta-lactamase reporter, IL-6 stimulated, 5 h; at 7.69 µM (top of the series) unless noted. In a few lines:
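Screening format detects activators and inhibitors alike: ME-180 SIE-bla cells stimulated at 40 pM IL-6 for 5 hrs with compound, then dual-emission beta-lactamase read at 405 nm excitation.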

In experiment [5] the target is Glucocorticoid receptor (Homo sapiens) (UniProt P04150). Briefly: GR-EFC Redistribution (AID 451; calls by dose curve; note: potency is the fitted concentration of half-maximal effect). Conditions: CHO-K1 GR-EFC translocation, beta-gal luminescence, 2 h. In a few lines:
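Translocation of GR-ED fusion to nuclear EA restores b-gal, read by luminescence after 1 h room-temperature detection. Engineered CHO-K1 biosensor cells, 1,000/well, exposed 2 h at 37 C to titrations up to 46 uM final.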

Experiment [6] has as its target Mitogen-activated protein kinase 10 (Mus musculus) (UniProt Q61831). Briefly: JNK3 AlphaScreen Assay (AID 530).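 Note: kinase came from lysate of stimulated human HepG2 cells; signal reports phosphorylation of biotinylated GST-cJun 1-79 at Ser73 with 10 µM ATP; % is set by controls: 0 for no effect and ±100 for the full control effect.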 The settings on record: JNK3 lysate, c-Jun phosphorylation; series mostly up to 57.1 µM. In a few lines: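 Compound titrations were preincubated 15 minutes at room temperature with substrate, antibody and pre-activated JNK3-containing HepG2 lysate. Reactions were started with 10 uM ATP and stopped with EDTA-containing bead buffer for AlphaScreen detection.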
(Alpha assays give light when donor and acceptor beads are brought close together.)

The target of experiment [7] is 3',5'-cyclic-AMP phosphodiesterase 4B (Homo sapiens) (UniProt Q07343). Put plainly: qHTS Assay for Inhibitors of PDE-IV (AID 607; active = well fitted activation curve with a large enough effect in the main read-out, with a control signal flat, not every such curve was filed as active; note: % of control where 0% means no effect). The settings on record: HEK293 ACTOne CNG channel cells, membrane potential fluorescence; series mostly up to 22.9 µM. In a few lines: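 The readout is membrane depolarisation from a cAMP-sensing CNG channel, detected with a potential dye at ex 535/em 590. Cells were HEK293-derived (endogenous PDE-IV) at 1000 cells/well, titrated up to 22.9 uM final.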
3',5'-cyclic-AMP phosphodiesterase 4B (Homo sapiens), sequence (Q07343 whole entry, looked up): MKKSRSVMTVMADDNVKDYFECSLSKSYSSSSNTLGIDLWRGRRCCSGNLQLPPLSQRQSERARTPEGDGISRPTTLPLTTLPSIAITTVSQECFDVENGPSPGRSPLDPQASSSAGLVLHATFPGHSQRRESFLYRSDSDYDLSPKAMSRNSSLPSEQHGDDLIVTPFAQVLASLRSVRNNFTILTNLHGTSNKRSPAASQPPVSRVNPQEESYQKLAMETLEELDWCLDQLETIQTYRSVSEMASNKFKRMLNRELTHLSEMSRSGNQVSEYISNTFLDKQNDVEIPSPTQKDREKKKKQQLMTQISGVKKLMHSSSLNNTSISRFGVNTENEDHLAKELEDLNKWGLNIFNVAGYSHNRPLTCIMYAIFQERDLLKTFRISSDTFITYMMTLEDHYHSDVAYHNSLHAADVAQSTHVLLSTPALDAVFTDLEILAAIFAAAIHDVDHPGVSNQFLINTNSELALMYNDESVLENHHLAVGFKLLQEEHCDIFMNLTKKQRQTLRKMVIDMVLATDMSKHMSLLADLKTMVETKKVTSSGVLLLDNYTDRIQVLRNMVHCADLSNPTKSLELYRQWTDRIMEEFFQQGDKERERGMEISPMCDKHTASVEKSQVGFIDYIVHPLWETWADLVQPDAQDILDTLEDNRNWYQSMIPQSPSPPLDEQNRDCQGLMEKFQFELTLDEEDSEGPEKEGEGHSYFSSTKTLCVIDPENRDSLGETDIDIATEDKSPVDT

Experiment [8] in a line: qHTS Assay for Lipid Storage Modulators (AID 1519; calls by dose curve). Conditions: Drosophila S3 cells, BODIPY lipid droplet/cell ratio, laser cytometry, cells loaded with oleic acid; for activity change, negative = inhibition: at 57.5 µM (top of the series). In a few lines:
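Cells seeded at 5,000 per well were treated with compounds over a concentration series and loaded with oleic acid (400 uM, as added). Lipid droplet fluorescence (488 nm excitation, 500-530 nm channel) was read by laser-scanning cytometry and normalized to 20 uM Triacsin C.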
Background: qHTS replaces the single test concentration by a dilution series.

A short description of experiment [9]: Primary qHTS for small molecule stabilizers of the endoplasmic reticulum resident proteome: Secreted ER Calcium Modulated Protein (SERCaMP) assay (AID 1508630; active = well fitted curve in the direction sought with a large enough effect; an effect the other way counts as inactive or inconclusive; note: % is set by controls: 0 for no effect and ±100 for the full control effect). Conditions: SH-SY5Y GLuc-SERCaMP (Gaussia luciferase released on ER calcium loss) secretion, thapsigargin, luminescence; series mostly up to 38.4 µM. In a few lines: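 GLuc-SERCaMP-expressing SH-SY5Y cells, pretreated 16 h with compound, are challenged with thapsigargin to empty ER calcium stores; after 4 h, coelenterazine is added directly to the medium and luminescence is imaged.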

Experiment [10] concerns the target Glucocorticoid receptor (Homo sapiens) (UniProt P04150). Briefly: GR-GFP Redistribution (AID 450;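 active = compounds whose dose series gives a full or clear partial fitted curve of increased nuclear translocation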; note: potency is the fitted concentration of half-maximal effect). The settings on record: U2OS GR-GFP nuclear translocation, laser cytometry, 2 h.
Experiment [11] has as its target Cytochrome P450 3A4 (Homo sapiens) (UniProt P08684). Put plainly: qHTS Assay for Inhibitors and Substrates of Cytochrome P450 3A4 (AID 884; active = well fitted curve in the direction sought with a large enough effect; an effect the other way counts as inactive or inconclusive; note: potency is the fitted concentration of half-maximal effect; nearly all actives have a fitted effect of over 50% in size). The settings on record: recombinant CYP3A4, Luciferin-PPXE luminescence; series mostly up to 57.1 µM. The gist of the method: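 20 nM human CYP3A4 with 25 uM Luciferin-PPXE (at KM) in 200 mM KPO4, preincubated 10 min with compound; NADPH regeneration started a 60 min RT reaction. Luciferin detected by luminescence, normalized to 57 uM ketoconazole as full inhibition.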

The target is the same in experiment [12]. Put plainly: qHTS Assay for Activators of Cytochrome P450 3A4 (AID 885; active = well fitted curve in the direction sought with a large enough effect; an effect the other way counts as inactive or inconclusive; note: nearly all actives have a fitted effect of over 65% in size). Conditions: recombinant CYP3A4, Luciferin-PPXE luminescence, 60 min; series mostly up to 57.1 µM. The gist of the method:
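Steps: enzyme/substrate mix dispensed; compound added, 10 min RT; NADPH regeneration solution added, 60 min RT; luciferin detection buffer stops reaction; 20 min later luminescence measured.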

The nature of experiment [13]: Confirmation and Secondary Assay for Modulators of Hemoglobin Beta Chain Splicing at IVS2 654 locus (AID 910; active = well fitted curve in the direction sought with a large enough effect; an effect the other way counts as inactive or inconclusive;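 note: HeLa cells stably carrying EGFP split by mutant beta-globin IVS2-654 intron; per-well total GFP intensity by laser scanning cytometry after 2-day treatment; % of control where 0% means no effect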). The settings on record: HeLa EGFP-654 splicing reporter, GFP fluorescence, 48 h; series mostly up to 38.3 µM. In a few lines: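 Readout: per-well total peak green fluorescence (488 nm ex, 500–520 nm em) from objects 5–250 µm, reflecting correct splicing of an EGFP-654 reporter. Compounds were applied for 2 days at 37 °C to overnight-plated HeLa EGFP-654 cells; controls were DMSO and 500 nM IVS2-654 PNA.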

Experiment [14] is described as follows: Confirmation and Secondary Assay for Modulators of Hemoglobin Beta Chain Splicing at IVS2 705 locus (AID 930; active = well fitted curve in the direction sought with a large enough effect; an effect the other way counts as inactive or inconclusive;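 note: HeLa cells stably expressing the EGFP-705 splicing reporter; GFP fluorescence per well restored by corrected splicing of the IVS2-705 intron in EGFP; % of control where 0% means no effect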). The settings on record: HeLa EGFP-705 splicing reporter, GFP fluorescence, 48 h; series mostly up to 38.3 µM. In a few lines:
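Splice-correction reporter: EGFP cDNA split by beta-globin intron 2 bearing the 705 mutation, stably in HeLa. Compound incubation 2 days, 37C; fluorescent objects 5-250 µm summed per well.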

Experiment [15] deals with Ubiquitin carboxyl-terminal hydrolase 1 (Homo sapiens) (UniProt O94782). Put plainly: Inhibitors of USP1/UAF1: Pilot qHTS (AID 504865; active = well fitted curve in the direction sought with a large enough effect; an effect the other way counts as inactive or inconclusive;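 note: rhodamine fluorescence freed from ubiquitin-rhodamine substrate followed over time; top concentration of the series differs between compounds; % is set by controls: 0 for no effect and ±100 for the full control effect; nearly all actives have a fitted effect of over 35% in size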). Conditions: purified USP1/UAF1, Ub-rhodamine cleavage fluorescence; series mostly up to 54.9 µM. In a few lines: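 Deubiquitinase activity followed as kinetic rhodamine fluorescence release from 150 nM Ub-Rho. 1 nM USP1/UAF1 with compound, after 15 min room-temperature preincubation, in HEPES pH 7.8 buffer containing TCEP, EDTA, BSA and Tween-20.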
Ubiquitin carboxyl-terminal hydrolase 1 (Homo sapiens), sequence (O94782 whole entry, looked up): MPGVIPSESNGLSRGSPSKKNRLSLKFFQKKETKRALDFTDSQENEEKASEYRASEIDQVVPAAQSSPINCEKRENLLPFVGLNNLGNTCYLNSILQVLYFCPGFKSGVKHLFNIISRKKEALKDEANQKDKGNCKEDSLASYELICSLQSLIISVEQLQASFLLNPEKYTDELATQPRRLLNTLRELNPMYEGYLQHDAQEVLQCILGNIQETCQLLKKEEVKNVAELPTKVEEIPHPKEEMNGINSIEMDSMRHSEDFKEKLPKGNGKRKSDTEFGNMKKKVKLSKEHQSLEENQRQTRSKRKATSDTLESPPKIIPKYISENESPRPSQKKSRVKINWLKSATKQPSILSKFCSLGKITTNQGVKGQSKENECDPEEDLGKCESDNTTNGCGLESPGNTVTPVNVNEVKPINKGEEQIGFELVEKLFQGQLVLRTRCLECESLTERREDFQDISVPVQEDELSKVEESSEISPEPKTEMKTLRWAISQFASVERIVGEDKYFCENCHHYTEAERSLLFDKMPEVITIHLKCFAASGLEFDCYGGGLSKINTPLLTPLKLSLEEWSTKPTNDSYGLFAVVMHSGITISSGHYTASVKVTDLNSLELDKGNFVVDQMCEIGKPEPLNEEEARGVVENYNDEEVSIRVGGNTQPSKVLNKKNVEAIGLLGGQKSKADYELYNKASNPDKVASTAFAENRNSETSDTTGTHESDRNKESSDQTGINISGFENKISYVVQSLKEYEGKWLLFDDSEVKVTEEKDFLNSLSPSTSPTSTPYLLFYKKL

Experiment [16] addresses Cytochrome P450 2D6 (Homo sapiens) (UniProt P10635). Briefly: qHTS Assay for Inhibitors and Substrates of Cytochrome P450 2D6 (AID 891; active = well fitted curve in the direction sought with a large enough effect; an effect the other way counts as inactive or inconclusive; note: potency is the fitted concentration of half-maximal effect; nearly all actives have a fitted effect of over 60% in size). Conditions: recombinant CYP2D6, luciferin-ME EGE luminescence; series mostly up to 57.1 µM. In a few lines:
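Human CYP2D6 (5 nM) with 30 uM Luciferin-ME EGE (at Km) in 100 mM KPO4, compound preincubated 10 min, then NADPH regeneration system for 60 min at room temperature. Luciferin read by luminescence; normalized to 1.43 uM quinidine.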

Setting [17] is: measured here: cell count channel max response.
The mark [18] stands for this setting: measured here: lipid channel max response.

Results filed as inconclusive are left out. Calls of active or inactive are those of the source. Unless noted, calls come from the whole dose curve; as a rule, active = well fitted curve in either direction with a large enough effect (not every such curve was filed as active); inconclusive = small, poorly fitted or top-dose-only effect, or another doubt; inactive = flat fitted curve, though single readings scatter.

Cytochrome P450 3A4 (Homo sapiens), sequence (P08684 whole entry, looked up): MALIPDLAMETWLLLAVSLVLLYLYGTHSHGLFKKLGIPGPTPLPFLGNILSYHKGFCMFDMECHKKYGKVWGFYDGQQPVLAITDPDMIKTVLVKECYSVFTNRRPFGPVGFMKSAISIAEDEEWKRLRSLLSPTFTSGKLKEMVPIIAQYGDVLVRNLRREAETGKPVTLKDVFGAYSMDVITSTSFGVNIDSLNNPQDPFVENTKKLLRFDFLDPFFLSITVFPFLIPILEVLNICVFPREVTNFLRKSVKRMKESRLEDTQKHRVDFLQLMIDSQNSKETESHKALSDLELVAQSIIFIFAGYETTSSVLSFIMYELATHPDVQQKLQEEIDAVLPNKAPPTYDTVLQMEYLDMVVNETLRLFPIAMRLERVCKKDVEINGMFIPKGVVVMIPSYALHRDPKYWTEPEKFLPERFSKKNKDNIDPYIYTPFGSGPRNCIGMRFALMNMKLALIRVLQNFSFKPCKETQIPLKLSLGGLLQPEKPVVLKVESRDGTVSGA
Glucocorticoid receptor (Homo sapiens), sequence (P04150 whole entry, looked up, the tested form may be a part): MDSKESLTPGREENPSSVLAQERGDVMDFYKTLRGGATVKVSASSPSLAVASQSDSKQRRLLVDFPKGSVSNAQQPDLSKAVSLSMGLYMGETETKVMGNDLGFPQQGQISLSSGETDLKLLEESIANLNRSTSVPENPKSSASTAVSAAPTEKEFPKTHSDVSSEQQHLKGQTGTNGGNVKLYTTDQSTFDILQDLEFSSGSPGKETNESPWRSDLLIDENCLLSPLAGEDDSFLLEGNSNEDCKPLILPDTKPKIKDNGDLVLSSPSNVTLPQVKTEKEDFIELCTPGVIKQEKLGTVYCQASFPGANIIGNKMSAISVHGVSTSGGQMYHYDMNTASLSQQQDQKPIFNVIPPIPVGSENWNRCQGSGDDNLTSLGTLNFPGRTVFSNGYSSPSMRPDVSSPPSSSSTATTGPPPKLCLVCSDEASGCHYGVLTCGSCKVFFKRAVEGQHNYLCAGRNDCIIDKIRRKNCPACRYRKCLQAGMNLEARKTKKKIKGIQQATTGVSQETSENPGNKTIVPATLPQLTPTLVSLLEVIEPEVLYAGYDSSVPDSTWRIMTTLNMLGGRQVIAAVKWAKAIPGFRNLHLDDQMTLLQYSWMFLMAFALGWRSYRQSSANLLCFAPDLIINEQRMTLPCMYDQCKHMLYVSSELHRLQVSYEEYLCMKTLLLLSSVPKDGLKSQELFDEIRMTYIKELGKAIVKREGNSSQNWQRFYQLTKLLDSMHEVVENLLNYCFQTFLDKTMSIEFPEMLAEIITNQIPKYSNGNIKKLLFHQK
Cytochrome P450 2D6 (Homo sapiens), sequence (P10635 whole entry, looked up): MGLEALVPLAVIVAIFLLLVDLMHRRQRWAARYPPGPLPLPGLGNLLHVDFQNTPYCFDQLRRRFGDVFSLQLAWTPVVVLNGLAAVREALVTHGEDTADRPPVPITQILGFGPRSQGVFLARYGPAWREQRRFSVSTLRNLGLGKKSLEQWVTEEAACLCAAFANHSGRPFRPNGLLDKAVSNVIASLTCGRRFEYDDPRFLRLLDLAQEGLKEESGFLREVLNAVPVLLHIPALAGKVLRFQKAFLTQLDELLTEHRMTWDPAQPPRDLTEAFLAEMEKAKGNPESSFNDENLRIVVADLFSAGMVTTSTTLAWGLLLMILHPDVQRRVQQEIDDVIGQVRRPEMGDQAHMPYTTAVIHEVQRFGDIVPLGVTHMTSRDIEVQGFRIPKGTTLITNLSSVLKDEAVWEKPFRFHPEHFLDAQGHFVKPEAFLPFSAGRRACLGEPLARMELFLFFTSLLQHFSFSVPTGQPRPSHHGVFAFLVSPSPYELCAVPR

For `CS(=O)(=O)N1CCC2(CCN(c3ccncc3)CC2)CC1`, the Potency in [1] is > 11.4 µM (inactive); in experiment [3], 12.6 µM (active); in experiment [5], > 46 µM (inactive). Also, the figures for the activity change, negative = inhibition in experiment [2] and in experiment [8] were -13.1% (inactive) and 3.83% (inactive), respectively. Besides, the activity, negative = inhibition in experiment [4] was 0.543% (inactive). Besides, the Potency result in [6] and in [7] was “inactive” in each case. Besides, the max response in experiment [8] (setting [17]) came out at 7.45%; in experiment [8] (setting [18]) it was 13.6%. Besides, the outcome in experiment [9] was inactive.
`c1ccc(C(c2ccccc2)N2CCC3(CCNCC3)CC2)cc1`: the Potency is > 11.4 µM (inactive) in [1] and > 46 µM (inactive) in experiment [5]. Further, the activity change, negative = inhibition in experiment [2] was -10.6% (inactive); in experiment [8], -5.07% (inactive). For the same molecule, the Potency result in experiment [3], in experiment [6] and in experiment [7] was “inactive” in each case. Moreover, the activity, negative = inhibition in [4] is 0.474% (inactive). The max response in experiment [8] (setting [17]) is 27.4%; in experiment [8] (setting [18]), 21.5%. The outcome in [9] was inactive.
In the case of `CC(C)CN1CCC2(CC1)CCN(C(=O)c1cc(C(F)(F)F)cc(C(F)(F)F)c1)CC2`, the Potency in experiment [1] is > 11.4 µM (inactive); in [5], > 46 µM (inactive). In addition, the activity change, negative = inhibition in experiment [2] is 3.4% (inactive); in experiment [8] it was -2.84% (inactive). Moreover, the Potency result in [3], in experiment [6] and in [7] was “inactive” in each case. Besides, in experiment [4], the activity, negative = inhibition was 0.414% (inactive). Besides, the values for the max response in [8] (setting [17]) and in experiment [8] (setting [18]) were -18.2% and -17.3%, respectively. The result in experiment [9] was inactive.
On to `Cc1cnc(CNc2ncnc3ccc(-c4cccc(C#N)c4)cc23)cn1`, for which the Potency was > 11.4 µM (inactive) in experiment [1]; 0.398 µM (active) in experiment [3]; > 46 µM (inactive) in experiment [10]; > 46 µM (inactive) in experiment [5]; 3.16 µM (active) in [11]. Further, the activity change, negative = inhibition is -21.7% (inactive) in experiment [2] and 11.4% (inactive) in [8]. In addition, in [4], the activity, negative = inhibition is -7.7% (inactive). Further, the Potency result in experiment [6], in experiment [7], in [12], in [13] and in experiment [15] was “inactive” in each case. In addition, the call in experiment [14] and in [9] was inactive. Further, the max response in experiment [8] (setting [17]) is -3.07%; in [8] (setting [18]) it was 8.37%.
With `CN(C)c1ccc(-c2nc(NCc3cccnc3)c3ccccc3n2)cc1`, the Potency in experiment [1] is 9.34 µM (active); in experiment [3], 1.58 µM (active); in [10] it was > 46 µM (inactive); in experiment [5], > 46 µM (inactive); in experiment [11], 2 µM (active); in experiment [16] it was 7.94 µM (active). Moreover, the activity change, negative = inhibition in experiment [2] was -8.92% (inactive); in experiment [8], 8.26% (inactive). The activity, negative = inhibition in [4] was 19.7% (inactive). The Potency result in experiment [6], in experiment [7], in experiment [12], in experiment [13] and in experiment [15] was “inactive” in each case. Further, the call in experiment [14] and in experiment [9] was inactive. The results for the max response in [8] (setting [17]) and in experiment [8] (setting [18]) were -14.2% and -5.05%, respectively.
For the molecule `O=C(c1ccncc1)N1CCC2(CC1)CCN(c1ccccn1)CC2`, the Potency in experiment [1] is > 11.4 µM (inactive); in experiment [3] it was 12.6 µM (active); in experiment [5] it was > 46 µM (inactive). Further, the results for the activity change, negative = inhibition in experiment [2] and in experiment [8] were 8.14% (inactive) and 6.99% (inactive), respectively. In addition, in experiment [4], the activity, negative = inhibition is -1.09% (inactive). The Potency entry in [6] and in [7] was “inactive” in each case. Further, the max response in experiment [8] (setting [17]) is 10.7%; in experiment [8] (setting [18]) it was 20.3%. Besides, in experiment [9], the outcome was inactive.

The values are drawn from PubChem BioAssay (NCATS).
